Measured values taken from PubChem BioAssay AID1159580 (chemical genetic matrix, 2015).
The campaign covered roughly 5,500 compounds. About 2,000 (36%) were called active. Another 18% or so got no clear call; they are omitted. No stated cut-off is given here; in the data, active means normalized growth mostly below about 0.91 (no sharp cut-off); inconclusive means no clear call, values can overlap the other calls; inactive means mostly above about 0.92. Some of the results follow.

Test: chemical genetic growth profiling, strain panel (AID 1159580);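 further: tested at 20 µM; growth read once vehicle control cultures reached saturation at 30 °C; 1 = growth at the plate median or of vehicle wells; lower values mean less growth of the strain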
Settings: S. cerevisiae deletion strains, growth OD

Measured: normalized growth

Clc1ccc(C(c2ccc(Cl)cc2)C(Cl)(Cl)Cl)cc1
inactive: locus YAL013W, strain DEP1, hits give low values 1 | locus YAL021C, strain ccr4, hits give low values 1.01 | locus YAL026C, strain drs2, hits give low values 1.01 | locus YAL030W, strain snc1, hits give low values 1 | locus YBL061C, strain skt5, hits give low values 1.01 | locus YBR009C, strain hhf1, hits give low values 0.998 | locus YBR021W, strain FUR4, hits give low values 0.999 | locus YBR023C, strain chs3, hits give low values 1.01 | locus YBR171W, strain sec66, hits give low values 1.01 | locus YBR229C, strain ROT2, hits give low values 1.02 | locus YBR231C, strain swc5, hits give low values 1.01 | locus YBR279W, strain paf1, hits give low values 1.01 | locus YCL011C, strain gbp2, hits give low values 1.01 | locus YCL016C, strain dcc1, hits give low values 1.01 | locus YCL029C, strain bik1, hits give low values 1.01 | locus YCL061C, strain MRC1, hits give low values 1.01 | locus YCL069W, strain vba3, hits give low values 0.999 | locus YCR088W, strain abp1, hits give low values 1.01 | locus YDL005C, strain med2, hits give low values 1 | locus YDL035C, strain GPR1, hits give low values 0.983 | locus YDL040C, strain nat1, hits give low values 1.01 | locus YDL074C, strain BRE1, hits give low values 1.02 | locus YDL101C, strain DUN1, hits give low values 1.02 | locus YDL134C, strain PPH21, hits give low values 1.02 | locus YDL185W, strain tfp1, hits give low values 0.999 | locus YDL192W, strain arf1, hits give low values 1 | locus YDR001C, strain nth1, hits give low values 1.01 | locus YDR069C, strain doa4, hits give low values 0.992 | locus YDR101C, strain arx1, hits give low values 0.993 | locus YDR137W, strain rgp1, hits give low values 1.01 | locus YDR150W, strain NUM1, hits give low values 1.03 | locus YDR159W, strain sac3, hits give low values 1.01 | locus YDR162C, strain NBP2, hits give low values 1.01 | locus YDR195W, strain ref2 1.04 | locus YDR297W, strain sur2, hits give low values 1.01 | locus YDR318W, strain mcm21, hits give low values 0.999 | locus YDR334W, strain swr1, hits give low values 1.02 | locus YDR335W, strain msn5, hits give low values 1.01 | locus YDR388W, hits give low values 0.993 | locus YDR392W, strain spt3, hits give low values 0.977 | locus YDR502C, strain sam2, hits give low values 0.999 | locus YEL003W, strain gim4, hits give low values 1.01 | locus YEL037C, strain rad23, hits give low values 1.01 | locus YEL061C, strain CIN8 (second series), hits give low values 1.01 | locus YEL061C, strain CIN8, hits give low values 1.02 | locus YER015W, strain faa2, hits give low values 1.01 | locus YER016W, strain bim1, hits give low values 1 | locus YER110C, hits give low values 0.997 | locus YER111C, strain swi4, hits give low values 1.01 | locus YER155C, strain BEM2 (second series), hits give low values 1 | locus YER155C, strain BEM2, hits give low values 1.02 | locus YER167W, strain BCK2, hits give low values 1.01 | locus YFR010W, strain ubp6, hits give low values 1.01 | locus YGL078C, strain dbp3, hits give low values 1 | locus YGL086W, strain mad1, hits give low values 1.01 | locus YGL167C, strain pmr1, hits give low values 1.01 | locus YGL173C, strain kem1, hits give low values 0.995 | locus YGL227W, strain vid30, hits give low values 1.01 | locus YGL240W, strain doc1, hits give low values 0.997 | locus YGL248W, strain PDE1, hits give low values 1.02 | locus YGL253W, strain hxk2, hits give low values 1 | locus YGR078C, strain PAC10, hits give low values 1.01 | locus YGR135W, strain pre9, hits give low values 1 | locus YGR229C, strain SMI1, hits give low values 0.997 | locus YGR252W, strain gcn5, hits give low values 0.916 | locus YHR013C, strain ard1, hits give low values 1.03 | locus YHR027C, strain rpn1, hits give low values 1 | locus YHR030C, strain SLT2, hits give low values 1.03 | locus YHR079C, strain IRE1 (second series), hits give low values 0.999 | locus YHR094C, strain hxt1, hits give low values 1 | locus YHR129C, strain ARP1, hits give low values 1.03 | locus YHR142W, strain chs7, hits give low values 1.01 | locus YHR200W, strain rpn10, hits give low values 0.991 | locus YIL066C, strain RNR3, hits give low values 1.01 | locus YIL073C, strain SPO22, hits give low values 0.972 | locus YIL125W, strain kgd1, hits give low values 1 | locus YIR030C, strain dcg1, hits give low values 0.993 | locus YJL092W, strain hpr5, hits give low values 1 | locus YJL095W, strain BCK1 (second series), hits give low values 1.01 | locus YJL095W, strain BCK1, hits give low values 1.02 | locus YJL115W, strain asf1, hits give low values 1.02 | locus YJL129C, strain trk1, hits give low values 0.993 | locus YJL134W, strain LCB3, hits give low values 1.02 | locus YJL154C, strain vps35, hits give low values 1.02 | locus YJL164C, strain tpk1, hits give low values 1.01 | locus YJL166W, strain qcr8, hits give low values 1 | locus YJL168C, strain set2, hits give low values 1.01 | locus YJL187C, strain SWE1 (second series), hits give low values 1.02 | locus YJL187C, strain SWE1, hits give low values 1.01
